Test results published in PubChem BioAssay AID1159580 (chemical genetic matrix, 2015).
About 2,000 (36%) of roughly 5,500 compounds were called active. Not shown: some 18% with an inconclusive outcome. No stated cut-off is given here; in the data, active means normalized growth mostly below about 0.91 (no sharp cut-off); inconclusive means no clear call, values can overlap the other calls; inactive means mostly above about 0.92. This is one part of the list.

Experiment: chemical genetic growth profiling, strain panel (AID 1159580);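 further: tested at 20 µM; growth read once vehicle control cultures reached saturation at 30 °C; 1 = growth at the plate median or of vehicle wells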
Conditions: S. cerevisiae deletion strains, growth OD

Measured: normalized growth

COc1cc(-c2oc3cc(O)ccc3c(=O)c2O)ccc1O
active: locus YAL021C, strain ccr4, stronger effect = lower value 0.743 | locus YAL026C, strain drs2, stronger effect = lower value 0.873 | locus YBR023C, strain chs3, stronger effect = lower value 0.861 | locus YBR231C, strain swc5, stronger effect = lower value 0.826 | locus YBR279W, strain paf1, stronger effect = lower value 0.853 | locus YDR069C, strain doa4, stronger effect = lower value 0.774 | locus YDR137W, strain rgp1, stronger effect = lower value 0.763 | locus YDR195W, strain ref2 1.18 [resistant] | locus YDR334W, strain swr1, stronger effect = lower value 0.887 | locus YER015W, strain faa2, stronger effect = lower value 0.859 | locus YGL173C, strain kem1, stronger effect = lower value 0.86 | locus YGL253W, strain hxk2, stronger effect = lower value 0.833 | locus YHR013C, strain ard1, stronger effect = lower value 0.814 | locus YHR027C, strain rpn1, stronger effect = lower value 0.788 | locus YHR142W, strain chs7, stronger effect = lower value 0.827 | locus YJL164C, strain tpk1, stronger effect = lower value 0.829 | locus YJL166W, strain qcr8, stronger effect = lower value 0.895 | locus YJL187C, strain SWE1, stronger effect = lower value 0.885 | locus YLR027C, strain aat2, stronger effect = lower value 0.902 | locus YLR221C, strain rsa3, stronger effect = lower value 0.899 | locus YLR262C, strain YPT6 (second series), stronger effect = lower value 0.748 | locus YLR357W, strain rsc2, stronger effect = lower value 0.8 | locus YMR058W, strain fet3, stronger effect = lower value 0.306 | locus YMR231W, strain pep5, stronger effect = lower value 0.906 | locus YNL209W, strain ssb2, stronger effect = lower value 0.647 | locus YOR070C, strain gyp1, stronger effect = lower value 0.873 | locus YOR083W, strain WHI5, stronger effect = lower value 0.85 | locus YOR106W, strain vam3, stronger effect = lower value 0.567 | locus YOR270C, strain vph1, stronger effect = lower value 0.542 | locus YPL051W, strain arl3, stronger effect = lower value 0.744
inactive: locus YAL030W, strain snc1, stronger effect = lower value 0.977 | locus YBL061C, strain skt5, stronger effect = lower value 0.926 | locus YBR009C, strain hhf1, stronger effect = lower value 0.925 | locus YBR171W, strain sec66, stronger effect = lower value 1 | locus YCL011C, strain gbp2, stronger effect = lower value 0.942 | locus YCL016C, strain dcc1, stronger effect = lower value 0.961 | locus YCL061C, strain MRC1, stronger effect = lower value 0.993 | locus YCL069W, strain vba3, stronger effect = lower value 0.987 | locus YCR088W, strain abp1, stronger effect = lower value 1.02 | locus YDL005C, strain med2, stronger effect = lower value 1.03 | locus YDL040C, strain nat1, stronger effect = lower value 1.01 | locus YDR001C, strain nth1, stronger effect = lower value 1.02 | locus YDR159W, strain sac3, stronger effect = lower value 1.06 | locus YDR297W, strain sur2, stronger effect = lower value 0.958 | locus YDR335W, strain msn5, stronger effect = lower value 0.971 | locus YDR392W, strain spt3, stronger effect = lower value 0.868 | locus YEL003W, strain gim4, stronger effect = lower value 0.961 | locus YEL037C, strain rad23, stronger effect = lower value 0.972 | locus YEL061C, strain CIN8 (second series), stronger effect = lower value 1 | locus YER016W, strain bim1, stronger effect = lower value 0.986 | locus YER111C, strain swi4, stronger effect = lower value 0.979 | locus YER155C, strain BEM2 (second series), stronger effect = lower value 0.977 | locus YFR010W, strain ubp6, stronger effect = lower value 0.906 | locus YGL167C, strain pmr1, stronger effect = lower value 0.995 | locus YGL227W, strain vid30, stronger effect = lower value 1.04 | locus YGL240W, strain doc1, stronger effect = lower value 1.04 | locus YJL092W, strain hpr5, stronger effect = lower value 1.01 | locus YJL095W, strain BCK1 (second series), stronger effect = lower value 0.967 | locus YJL115W, strain asf1, stronger effect = lower value 1.01 | locus YJL129C, strain trk1, stronger effect = lower value 0.911 | locus YJL154C, strain vps35, stronger effect = lower value 1 | locus YKL160W, strain elf1, stronger effect = lower value 0.912 | locus YKR026C, strain gcn3, stronger effect = lower value 1.02 | locus YKR091W, strain srl3, stronger effect = lower value 1 | locus YLL001W, strain dnm1, stronger effect = lower value 0.959 | locus YLL026W, stronger effect = lower value 0.954 | locus YLL041C, strain sdh2, stronger effect = lower value 0.994 | locus YLR258W, strain gsy2, stronger effect = lower value 0.935 | locus YLR320W, strain mms22, stronger effect = lower value 0.9 | locus YLR342W, strain FKS1, stronger effect = lower value 0.966 | locus YLR370C, strain arc18, stronger effect = lower value 0.96 | locus YLR384C, strain iki3, stronger effect = lower value 0.987 | locus YML120C, strain ndi1, stronger effect = lower value 0.975 | locus YMR125W, strain sto1, stronger effect = lower value 1.11 | locus YMR129W, stronger effect = lower value 0.998 | locus YMR205C, strain PFK2, stronger effect = lower value 0.926 | locus YNL071W, strain lat1, stronger effect = lower value 0.96 | locus YNL248C, strain rpa49, stronger effect = lower value 0.968 | locus YNL322C, strain KRE1 (second series), stronger effect = lower value 1.03 | locus YNR049C, strain mso1, stronger effect = lower value 1 | locus YOR001W, strain rrp6, stronger effect = lower value 0.917 | locus YOR080W, strain dia2, stronger effect = lower value 1 | locus YOR265W, strain rbl2, stronger effect = lower value 0.968 | locus YOR290C, strain snf2, stronger effect = lower value 0.888 | locus YPL078C, strain atp4, stronger effect = lower value 0.927 | locus YPL106C, strain sse1, stronger effect = lower value 0.935 | locus YPL240C, strain hsp82, stronger effect = lower value 0.972
